Experiment [1] in a line: NCI Yeast Anticancer Drug Screen. Data for the rad50 strain (AID 155).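 Note: 0% = growth of vehicle-only cultures of the same strain.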 Conditions: S. cerevisiae rad50 strain growth inhibition, hits give high values. An outline of the steps:
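Yeast carrying a defined DNA repair defect were exposed to test compounds, and growth was compared with vehicle-treated controls to give percent inhibition.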

Experiment [2] is described as follows: NCI Yeast Anticancer Drug Screen. Data for the mec2-1 strain (AID 157). Conditions: S. cerevisiae mec2-1 strain, hits give high values. An outline of the steps:
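Mutant yeast (mec2-1) grown with compound; growth inhibition relative to vehicle control reported.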

A short description of experiment [3]: NCI Yeast Anticancer Drug Screen. Data for the sgs1 mgt1 strain (AID 161).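 Note: 0% = growth of cultures given vehicle only.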 The following applies: S. cerevisiae sgs1 mgt1 strain, hits give high values. In outline:
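Compounds are added to genetically altered yeast, and growth is compared with cultures given vehicle alone to give percent inhibition.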

Experiment [4] is described as follows: NCI Yeast Anticancer Drug Screen. Data for the cln2 rad14 strain (AID 165).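 Note: 0% = growth equal to vehicle treated cultures.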 The following applies: S. cerevisiae cln2 rad14 strain, hits give high values. An outline of the steps: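 Readout is yeast growth inhibition versus vehicle-treated controls, using a strain with cln2 and rad14 alterations exposed to compound.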
The nature of experiment [5]: NCI Yeast Anticancer Drug Screen. Data for the bub3 strain (AID 167). Conditions: S. cerevisiae bub3 mutant strain, hits give high values. An outline of the steps:
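Compounds were applied to a genetically altered yeast strain carrying a cell-cycle control defect. Growth inhibition was scored against vehicle-treated controls.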

Experiment [6] in a line: NCI Yeast Anticancer Drug Screen. Data for the mlh1 rad18 strain (AID 175). The following applies: S. cerevisiae mlh1 rad18 strain growth inhibition, hits give high values. In outline:
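Genetically defined yeast (DNA repair-deficient) exposed to compounds; growth inhibition determined relative to vehicle.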

[7] abbreviates: at 5.0 µM (retest, dose inferred, filed as 0.5).
The mark [8] stands for this setting: at 50.0 µM (retest, dose inferred, filed as 5.0).

Molecules are shown by their SMILES. The panel holds about 79,000 compounds, 15% with a hit somewhere; the sample as a whole holds those more often. A number with no mark means an inactive call. Activity calls are given as the source filed them. Cut-off read from the data, not from the text of the source: active = growth inhibition above about 70%; inactive = the rest.

Turning to `Cc1cccc(CC(C)(C)C)c1NC(=O)C(=O)C(C(=O)c1ccc2ccccc2c1)C1OC(=O)c2ccccc21` (stereo not given), the growth inhibition in experiment [1] (setting [7]) was 6%; in experiment [1] (setting [8]), 78% (active); in experiment [1] (at 50.0 µM), 52.8%; in experiment [2] (setting [7]), -1%; in experiment [2] (setting [8]) it was 92% (active); in experiment [2] (at 50.0 µM) it was 23.6%. The growth inhibition is 9% in experiment [3] (setting [7]); 92% (active) in experiment [3] (setting [8]); 36.3% in experiment [3] (at 50.0 µM); -1% in experiment [4] (setting [7]); 76% (active) in experiment [4] (setting [8]); 12.8% in experiment [4] (at 50.0 µM). Moreover, the growth inhibition was 2% in experiment [5] (setting [7]); 93% (active) in experiment [5] (setting [8]); 52.1% in experiment [5] (at 50.0 µM); -1% in experiment [6] (setting [7]); 86% (active) in experiment [6] (setting [8]); 68.2% in experiment [6] (at 50.0 µM).
Regarding `COc1ccc(Cc2ccc3c(C)cc(Cl)nc3c2)cc1`, the growth inhibition in experiment [1] (setting [7]) was 1%; in experiment [1] (setting [8]), 74% (active); in experiment [1] (at 50.0 µM) it was 77% (active); in experiment [2] (setting [7]), -8%; in experiment [2] (setting [8]) it was 87% (active); in experiment [2] (at 50.0 µM), 67.8%. In addition, the growth inhibition is -5% in experiment [3] (setting [7]); 96% (active) in experiment [3] (setting [8]); 87% (active) in experiment [3] (at 50.0 µM); 1% in experiment [4] (setting [7]); 29% in experiment [4] (setting [8]); 31.6% in experiment [4] (at 50.0 µM). Besides, the growth inhibition in experiment [5] (setting [7]) was 10%; in experiment [5] (setting [8]) it was 78% (active); in experiment [5] (at 50.0 µM) it was 89% (active); in experiment [6] (setting [7]), 0%; in experiment [6] (setting [8]), 93% (active); in experiment [6] (at 50.0 µM), 86.3% (active).
Regarding `COc1ccc(-c2cc(C(=O)O)c3cccc(C(F)(F)F)c3n2)cc1`, the growth inhibition in experiment [1] (setting [7]) was 15%; in experiment [1] (setting [8]), 85% (active); in experiment [1] (at 50.0 µM) it was 67.9%; in experiment [2] (setting [7]), 4%; in experiment [2] (setting [8]), 83% (active); in experiment [2] (at 50.0 µM), 57.6%. The growth inhibition was 0% in experiment [3] (setting [7]); 92% (active) in experiment [3] (setting [8]); 72.9% (active) in experiment [3] (at 50.0 µM); 22% in experiment [4] (setting [7]); 80% (active) in experiment [4] (setting [8]); 64.5% in experiment [4] (at 50.0 µM). Also, the growth inhibition in experiment [5] (setting [7]) is 12%; in experiment [5] (setting [8]), 78% (active); in experiment [5] (at 50.0 µM) it was 59%; in experiment [6] (setting [7]) it was 17%; in experiment [6] (setting [8]), 96% (active); in experiment [6] (at 50.0 µM), 89.7% (active).
Consider `Clc1ccccc1N1CCN(c2c3c(nc4ccccc24)CCCCC3)CC1`, for which the growth inhibition was -4% in experiment [1] (setting [7]); 89% (active) in experiment [1] (setting [8]); 93.3% (active) in experiment [1] (at 50.0 µM); 11% in experiment [2] (setting [7]); 96% (active) in experiment [2] (setting [8]); 95.8% (active) in experiment [2] (at 50.0 µM). Besides, the growth inhibition was 38% in experiment [3] (setting [7]); 96% (active) in experiment [3] (setting [8]); 94% (active) in experiment [3] (at 50.0 µM); -13% in experiment [4] (setting [7]); 91% (active) in experiment [4] (setting [8]); 94.2% (active) in experiment [4] (at 50.0 µM). Also, the growth inhibition in experiment [5] (setting [7]) was -10%; in experiment [5] (setting [8]), 92% (active); in experiment [5] (at 50.0 µM) it was 93.2% (active); in experiment [6] (setting [7]), 42%; in experiment [6] (setting [8]), 94% (active); in experiment [6] (at 50.0 µM), 95.6% (active).
Turning to `Cc1ccc(N2C(=O)C(C)SC2=S)cc1Cl` (stereo not given), the growth inhibition in experiment [1] (setting [7]) was 2%; in experiment [1] (setting [8]), -4%; in experiment [1] (at 50.0 µM) it was 86.2% (active); in experiment [2] (setting [7]), -1%; in experiment [2] (setting [8]), -1%; in experiment [2] (at 50.0 µM), 51.9%. For the same molecule, the growth inhibition was 1% in experiment [3] (setting [7]); -25% in experiment [3] (setting [8]); 94.7% (active) in experiment [3] (at 50.0 µM); -2% in experiment [4] (setting [7]); -2% in experiment [4] (setting [8]); 13.7% in experiment [4] (at 50.0 µM). For the same molecule, the growth inhibition in experiment [5] (setting [7]) is -4%; in experiment [5] (setting [8]) it was 1%; in experiment [5] (at 50.0 µM) it was 48%; in experiment [6] (setting [7]) it was -5%; in experiment [6] (setting [8]) it was 1%; in experiment [6] (at 50.0 µM), 93.5% (active).
For the molecule `CCc1ccc(C(=O)O)c2ccccc12`, the growth inhibition is -8% in experiment [1] (setting [7]); 81% (active) in experiment [1] (setting [8]); 68.1% in experiment [1] (at 50.0 µM); 8% in experiment [2] (setting [7]); 48% in experiment [2] (setting [8]); 24.9% in experiment [2] (at 50.0 µM). Moreover, the growth inhibition in experiment [3] (setting [7]) was -2%; in experiment [3] (setting [8]), 72% (active); in experiment [3] (at 50.0 µM), 35.1%; in experiment [4] (setting [7]), 8%; in experiment [4] (setting [8]), 69%; in experiment [4] (at 50.0 µM), 51.6%. Besides, the growth inhibition in experiment [5] (setting [7]) was -6%; in experiment [5] (setting [8]), 62%; in experiment [5] (at 50.0 µM), 8.4%; in experiment [6] (setting [7]), -1%; in experiment [6] (setting [8]), 85% (active); in experiment [6] (at 50.0 µM) it was 51.6%.
Consider `CC(CO)(CO)N=Cc1cc(I)cc(I)c1O`, for which the growth inhibition was 91% (active) in experiment [1] (setting [7]); 100% (active) in experiment [1] (setting [8]); 99.6% (active) in experiment [1] (at 50.0 µM); 97% (active) in experiment [2] (setting [7]); 100% (active) in experiment [2] (setting [8]); 99.6% (active) in experiment [2] (at 50.0 µM). Besides, the growth inhibition in experiment [3] (setting [7]) was 86% (active); in experiment [3] (setting [8]), 99% (active); in experiment [3] (at 50.0 µM), 99.7% (active); in experiment [4] (setting [7]) it was 87% (active); in experiment [4] (setting [8]) it was 99% (active); in experiment [4] (at 50.0 µM), 99.4% (active). Moreover, the growth inhibition in experiment [5] (setting [7]) is 86% (active); in experiment [5] (setting [8]), 100% (active); in experiment [5] (at 50.0 µM), 99.5% (active); in experiment [6] (setting [7]), 98% (active); in experiment [6] (setting [8]) it was 100% (active); in experiment [6] (at 50.0 µM), 99.6% (active).
Regarding `O=C1C=CC(=O)N1Cc1ccccc1`, the growth inhibition was 98% (active) in experiment [1] (setting [7]); 99% (active) in experiment [1] (setting [8]); 99.3% (active) in experiment [1] (at 50.0 µM); 100% (active) in experiment [2] (setting [7]); 100% (active) in experiment [2] (setting [8]); 99.7% (active) in experiment [2] (at 50.0 µM). In addition, the growth inhibition in experiment [3] (setting [7]) was 97% (active); in experiment [3] (setting [8]), 99% (active); in experiment [3] (at 50.0 µM), 99.5% (active); in experiment [4] (setting [7]), 97% (active); in experiment [4] (setting [8]), 100% (active); in experiment [4] (at 50.0 µM), 99% (active). Besides, the growth inhibition in experiment [5] (setting [7]) was 99% (active); in experiment [5] (setting [8]), 100% (active); in experiment [5] (at 50.0 µM) it was 99.3% (active); in experiment [6] (setting [7]), 95% (active); in experiment [6] (setting [8]), 100% (active); in experiment [6] (at 50.0 µM) it was 99.2% (active).
On to `CC1=CC(C2/C(=N/O)C=C(C)CC2(C)C)C(O)C(C)(C)C1` (stereo not given), for which the growth inhibition in experiment [1] (setting [7]) was 7%; in experiment [1] (setting [8]), 95% (active); in experiment [1] (at 50.0 µM), 99.2% (active); in experiment [2] (setting [7]), -18%; in experiment [2] (setting [8]), 99% (active); in experiment [2] (at 50.0 µM), 98.2% (active). The growth inhibition in experiment [3] (setting [7]) was -4%; in experiment [3] (setting [8]) it was 96% (active); in experiment [3] (at 50.0 µM), 98.8% (active); in experiment [4] (setting [7]), -1%; in experiment [4] (setting [8]), 97% (active); in experiment [4] (at 50.0 µM), 97.8% (active). For the same molecule, the growth inhibition was -23% in experiment [5] (setting [7]); 92% (active) in experiment [5] (setting [8]); 98.2% (active) in experiment [5] (at 50.0 µM); -3% in experiment [6] (setting [7]); 98% (active) in experiment [6] (setting [8]); 98.7% (active) in experiment [6] (at 50.0 µM).
In the case of `CCN(CC)CCNc1ccc2ncn3c4c(OC)ccc(=O)c4c(O)c1c23`, the growth inhibition was 24% in experiment [1] (setting [7]); 96% (active) in experiment [1] (setting [8]); 25.4% in experiment [1] (at 50.0 µM); 9% in experiment [2] (setting [7]); 65% in experiment [2] (setting [8]); 19.9% in experiment [2] (at 50.0 µM). In addition, the growth inhibition in experiment [3] (setting [7]) was 3%; in experiment [3] (setting [8]), 54%; in experiment [3] (at 50.0 µM), 22.6%; in experiment [4] (setting [7]) it was -1%; in experiment [4] (setting [8]), 29%; in experiment [4] (at 50.0 µM) it was -1.95%. The growth inhibition in experiment [5] (setting [7]) was 9%; in experiment [5] (setting [8]), 19%; in experiment [5] (at 50.0 µM), -13.1%; in experiment [6] (setting [7]) it was 9%; in experiment [6] (setting [8]), 83% (active); in experiment [6] (at 50.0 µM), 4.65%.
